Measurements published in PubChem BioAssay AID1159580 (chemical genetic matrix, 2015).
Hit rate of the full screen: of about 5,500 compounds, about 2,000 (36%) were called active. Not shown: some 18% with an inconclusive outcome. Cut-off read from the data, not from the text of the source: active = normalized growth mostly below about 0.91 (no sharp cut-off); inconclusive = no clear call, values can overlap the other calls; inactive = mostly above about 0.92. The list shows a part of the results.

Experiment: chemical genetic growth profiling, strain panel (AID 1159580);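 note: tested at 20 µM; growth read once vehicle control cultures reached saturation at 30 °C; 1 = growth at the plate median or of vehicle wells; lower values mean less growth of the strain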
Conditions: growth OD

Measured: normalized growth

C=CCc1ccc2c(c1)OCO2
inactive: S. cerevisiae deletion strains, locus YJR043C, strain POL32, active compounds read low 1.02 | S. cerevisiae deletion strains, locus YJR066W, strain TOR1, active compounds read low 0.928 | S. cerevisiae deletion strains, locus YJR075W, strain HOC1, active compounds read low 1.03 | S. cerevisiae deletion strains, locus YKL009W, strain mrt4, active compounds read low 0.979 | S. cerevisiae deletion strains, locus YKL068W, active compounds read low 0.987 | S. cerevisiae deletion strains, locus YKL085W, strain MDH1 (second series), active compounds read low 1.01 | S. cerevisiae deletion strains, locus YKL085W, strain MDH1, active compounds read low 1.01 | S. cerevisiae deletion strains, locus YKL160W, strain elf1, active compounds read low 0.994 | S. cerevisiae deletion strains, locus YKL190W, strain CNB1, active compounds read low 1.01 | S. cerevisiae deletion strains, locus YKR001C, strain vps1, active compounds read low 0.965 | S. cerevisiae deletion strains, locus YKR026C, strain gcn3, active compounds read low 1.03 | S. cerevisiae deletion strains, locus YKR091W, strain srl3, active compounds read low 1.02 | S. cerevisiae deletion strains, locus YLL001W, strain dnm1, active compounds read low 1.05 | S. cerevisiae deletion strains, locus YLL026W, active compounds read low 1.01 | S. cerevisiae deletion strains, locus YLL041C, strain sdh2, active compounds read low 1.02 | S. cerevisiae deletion strains, locus YLR027C, strain aat2, active compounds read low 1 | S. cerevisiae deletion strains, locus YLR039C, strain RIC1, active compounds read low 0.891 | S. cerevisiae deletion strains, locus YLR058C, strain SHM2, active compounds read low 1.01 | S. cerevisiae deletion strains, locus YLR102C, strain apc9, active compounds read low 0.993 | S. cerevisiae deletion strains, locus YLR113W, strain HOG1, active compounds read low 1.03 | S. cerevisiae deletion strains, locus YLR221C, strain rsa3, active compounds read low 1.06 | S. cerevisiae deletion strains, locus YLR258W, strain gsy2, active compounds read low 1.02 | S. cerevisiae deletion strains, locus YLR262C, strain YPT6 (second series), active compounds read low 1.03 | S. cerevisiae deletion strains, locus YLR262C, strain YPT6, active compounds read low 0.909 | S. cerevisiae deletion strains, locus YLR268W, strain sec22, active compounds read low 0.987 | S. cerevisiae deletion strains, locus YLR320W, strain mms22, active compounds read low 1.04 | S. cerevisiae deletion strains, locus YLR330W, strain CHS5, active compounds read low 1 | S. cerevisiae deletion strains, locus YLR342W, strain FKS1 (second series), active compounds read low 1.01 | S. cerevisiae deletion strains, locus YLR342W, strain FKS1, active compounds read low 1.02 | S. cerevisiae deletion strains, locus YLR357W, strain rsc2, active compounds read low 1.13 | S. cerevisiae deletion strains, locus YLR370C, strain arc18, active compounds read low 1.04 | S. cerevisiae deletion strains, locus YLR371W, strain rom2, active compounds read low 0.984 | S. cerevisiae deletion strains, locus YLR384C, strain iki3, active compounds read low 1.03 | S. cerevisiae deletion strains, locus YLR418C, strain cdc73, active compounds read low 1.01 | S. cerevisiae deletion strains, locus YML016C, strain PPZ1, active compounds read low 1.01 | S. cerevisiae deletion strains, locus YML032C, strain rad52, active compounds read low 0.996 | S. cerevisiae deletion strains, locus YML120C, strain ndi1, active compounds read low 1.05 | S. cerevisiae deletion strains, locus YML124C, strain tub3, active compounds read low 0.995 | S. cerevisiae deletion strains, locus YMR058W, strain fet3, active compounds read low 1.04 | S. cerevisiae deletion strains, locus YMR078C, strain ctf18, active compounds read low 0.985 | S. cerevisiae deletion strains, locus YMR125W, strain sto1, active compounds read low 1.08 | S. cerevisiae deletion strains, locus YMR129W, active compounds read low 1.03 | S. cerevisiae deletion strains, locus YMR205C, strain PFK2, active compounds read low 1 | S. cerevisiae deletion strains, locus YMR223W, strain ubp8, active compounds read low 1 | S. cerevisiae deletion strains, locus YMR231W, strain pep5, active compounds read low 1.02 | S. cerevisiae deletion strains, locus YMR263W, strain SAP30, active compounds read low 1 | S. cerevisiae deletion strains, locus YMR307W, strain GAS1, active compounds read low 0.995 | S. cerevisiae deletion strains, locus YNL067W, strain RPL9B, active compounds read low 0.998 | S. cerevisiae deletion strains, locus YNL071W, strain lat1, active compounds read low 1.03 | S. cerevisiae deletion strains, locus YNL183C, strain NPR1, active compounds read low 0.97 | S. cerevisiae deletion strains, locus YNL209W, strain ssb2, active compounds read low 1.02 | S. cerevisiae deletion strains, locus YNL233W, strain BNI4, active compounds read low 1 | S. cerevisiae deletion strains, locus YNL248C, strain rpa49, active compounds read low 1.04 | S. cerevisiae deletion strains, locus YNL250W, strain rad50, active compounds read low 1.01 | S. cerevisiae deletion strains, locus YNL271C, strain bni1, active compounds read low 0.978 | S. cerevisiae deletion strains, locus YNL298W, strain CLA4, active compounds read low 0.995 | S. cerevisiae deletion strains, locus YNL307C, strain MCK1, active compounds read low 0.989 | S. cerevisiae deletion strains, locus YNL322C, strain KRE1 (second series), active compounds read low 1.02 | S. cerevisiae deletion strains, locus YNR049C, strain mso1, active compounds read low 1.02 | S. cerevisiae deletion strains, locus YNR052C, strain pop2, active compounds read low 0.997 | S. cerevisiae deletion strains, locus YOL012C, strain htz1 0.985 | S. cerevisiae deletion strains, locus YOL147C, strain pex11, active compounds read low 0.987 | S. cerevisiae deletion strains, locus YOR001W, strain rrp6, active compounds read low 1 | S. cerevisiae deletion strains, locus YOR061W, strain CKA2, active compounds read low 1.01 | S. cerevisiae deletion strains, locus YOR069W, strain VPS5, active compounds read low 1.01 | S. cerevisiae deletion strains, locus YOR070C, strain gyp1, active compounds read low 1.01 | S. cerevisiae deletion strains, locus YOR080W, strain dia2, active compounds read low 1.03 | S. cerevisiae deletion strains, locus YOR083W, strain WHI5, active compounds read low 1 | S. cerevisiae deletion strains, locus YOR106W, strain vam3, active compounds read low 1.04 | S. cerevisiae deletion strains, locus YOR136W, strain idh2, active compounds read low 0.987 | S. cerevisiae deletion strains, locus YOR144C, strain elg1, active compounds read low 0.988 | S. cerevisiae deletion strains, locus YOR184W, strain ser1, active compounds read low 0.99 | S. cerevisiae deletion strains, locus YOR231W, strain MKK1, active compounds read low 0.99 | S. cerevisiae deletion strains, locus YOR265W, strain rbl2, active compounds read low 1.01 | S. cerevisiae deletion strains, locus YOR270C, strain vph1, active compounds read low 1.07 | S. cerevisiae deletion strains, locus YOR290C, strain snf2, active compounds read low 1.07 | S. cerevisiae deletion strains, locus YOR316C, strain cot1, active compounds read low 0.99 | S. cerevisiae deletion strains, locus YPL051W, strain arl3, active compounds read low 1 | S. cerevisiae deletion strains, locus YPL078C, strain atp4, active compounds read low 1.01 | S. cerevisiae deletion strains, locus YPL106C, strain sse1, active compounds read low 1.03 | S. cerevisiae deletion strains, locus YPL240C, strain hsp82, active compounds read low 1.02 | S. cerevisiae deletion strains, locus YPL256C, strain CLN2, active compounds read low 0.966 | S. cerevisiae deletion strains, locus YPR119W, strain clb2, active compounds read low 0.982 | S. cerevisiae deletion strains, locus YPR141C, strain kar3, active compounds read low 0.976 | S. cerevisiae deletion strains, locus YPR163C, strain tif3, active compounds read low 0.989 | S. cerevisiae deletion strains, locus YPR167C, strain met16, active compounds read low 0.991 | S. cerevisiae deletion strains, strain wtn01, active compounds read low 1.01 | S. cerevisiae strains, strain wild type, active compounds read low 1.01
